# Test results from the supplement of paper PMC10720658.
# ± gives the standard deviation of the averaged measurements.
# System: AEK1 (Tb927.3.2440)
# Test: percent reduction in TR-FRET probe signal relative to DMSO control; higher = stronger displacement of ATP-site probe (binding)
# Conditions: 1 µM; incubation time 1 h
row,SMILES,percent reduction in TR-FRET probe signal
1,Cc1c[nH]c(-c2cnc(NCCNc3ccc(C#N)cn3)nc2-c2ccc(Cl)cc2Cl)n1.Cl,-2.62 ± 8.5%
2,Cc1[nH]c2ccccc2c1C1=C(NCCc2ccc(F)cc2)C(=O)N(C)C1=O,8.32 ± 10%
3,COc1cc(OC)c(/C=C/S(=O)(=O)Cc2ccc(OC)c(NCC(=O)[O-])c2)c(OC)c1.[Na+],-3.78 ± 11%
4,Cc1c(F)cc(C(=O)NC2CC2)cc1-c1ccc(C(=O)NCC(C)(C)C)cn1,-10 ± 9.6%
5,COc1cc2nccc(Oc3ccc(NC(=O)C4(C(=O)Nc5ccc(F)cc5)CC4)cc3)c2cc1OC.O=C(O)C[C@H](O)C(=O)O [Cabozantinib malate (XL184)],4.34 ± 3.9%
6,CCN1CCN(Cc2ccc(-c3cc4c(N[C@H](C)c5ccccc5)ncnc4[nH]3)cc2)CC1,12.6 ± 16%
7,Cc1cnc(Nc2ccc(OCCN3CCCC3)cc2)nc1Nc1cccc(S(=O)(=O)NC(C)(C)C)c1,31.6 ± 15%
8,C#Cc1cccc(Nc2ncnc3cc4c(cc23)OCCOCCOCCO4)c1 [Icotinib],-5.67 ± 19%
9,Nc1nc(NCCNc2ncc(-n3ccnc3)c(-c3ccc(Cl)cc3Cl)n2)ccc1[N+](=O)[O-],4.72 ± 12%
10,C=CC(=O)Nc1cccc(Sc2nc(Nc3ccc(N4CCN(C)CC4)cc3)ncc2Cl)c1,3.76 ± 18%
11,C=CC(=O)Nc1cccc(Nc2nc(Nc3ccc(N4CCN(C(C)=O)CC4)cc3OC)ncc2C(F)(F)F)c1,-2.96 ± 7.5%
12,COc1ccccc1-c1cc(Nc2cccc(CS(N)(=O)=O)c2)ncn1,-8.94 ± 6.4%
13,COc1ccc(Cl)cc1NC(=O)Nc1cc(C)nc2ccccc12,-2.86 ± 7.3%
14,CCS(=O)(=O)Nc1ccc2c(c1)/C(=C(/Nc1ccc(CN3CCCCC3)cc1)c1ccccc1)C(=O)N2 [Hesperadin],97.4 ± 5.1%
15,COc1ccc2c(Oc3ccc(NC(=O)c4c(C)n(CC(C)(C)O)n(-c5ccccc5)c4=O)nc3)ccnc2c1,0.253 ± 6.4%
16,COCCOc1ccc2c(c1)ncn2-c1ccc2cccc(N3CCC(N)CC3)c2n1,24.4 ± 7.1%

row,SMILES,percent reduction in TR-FRET probe signal
1,Cc1ccc(C(=O)Nc2ccc(CN3CCN(C)CC3)c(C(F)(F)F)c2)cc1C#Cc1cnc2[nH]ncc2c1,29.4 ± 11%
2,CCn1c(=O)c(-c2ccc(-c3cncs3)cc2Cl)cc2cnc(Nc3ccc(N4CCN(C)CC4)cc3)nc21,43.6 ± 6.3%
3,CCCNC(=O)c1cn2ncnc(Nc3cc(C(=O)NC4CC4)ccc3C)c2c1C,10.5 ± 8.4%
4,CS(=O)(=O)c1ccc(-c2cnc(N)c(C(=O)Nc3ccccc3)n2)cc1,5.23 ± 4.7%
5,O=C(Nc1c[nH]nc1-c1nc2cc(CN3CCOCC3)ccc2[nH]1)NC1CC1,52 ± 14%
6,COc1ccc(-c2ccc3c(N4CCOC[C@@H]4C)nc(N4CCOC[C@@H]4C)nc3n2)cc1CO,-7.43 ± 5.2%
7,C[C@@H](Oc1cc(-n2cnc3ccc(CN4CCN(C)CC4)cc32)sc1C(N)=O)c1ccccc1C(F)(F)F,2.7 ± 0.28%
8,CC(C)(CCCCCC(O)CCCCCC(C)(C)C(=O)O)C(=O)O,0.88 ± 3.4%
9,O=C(Nc1cccnc1)c1cc(-c2ccnc(F)c2)ccc1OCc1ccccc1,-0.16 ± 3.2%
10,CNC(=O)c1cc(Oc2ccc(NC(=O)Nc3ccc(Cl)c(C(F)(F)F)c3)cc2)ccn1 [Sorafenib],17.5 ± 6.7%
11,CNC(=O)c1ccccc1Sc1ccc2c(/C=C/c3ccccn3)n[nH]c2c1 [Axitinib],52.4 ± 18%
12,CCCCOc1c(C(=O)c2c(F)cc(C)cc2F)cnc2[nH]ncc12,0.53 ± 8%
13,CCOc1cc(C(=O)N2CCC(N3CCN(C)CC3)CC2)ccc1Nc1ncc2c(n1)N(C1CCCC1)c1ccccc1C(=O)N2C,-3.15 ± 9.5%
14,COc1cc(Nc2ncc3c(n2)-c2ccc(Cl)cc2C(c2c(F)cccc2OC)=NC3)ccc1C(=O)O [Alisertib (MLN8237)],2.08 ± 9.1%
15,CC(C)CC(NC(=O)C(Cc1ccccc1)NC(=O)C(CCC(N)=O)NC(=O)C(Cc1ccc(O)cc1)NC(=O)C(C)NC(=O)CNC(=O)C(CCCCN)NC(=O)C(Cc1c[nH]c2ccccc12)NC(=O)C(NC(=O)C(Cc1c[nH]c2ccccc12)NC(=O)C(CCCCN)NC(=O)CNC(=O)C(CC(N)=O)NC(=O)C(CCC(=O)O)NC(=O)C(Cc1c[nH]c2ccccc12)NC(=O)C(NC(=O)C(Cc1c[nH]c2ccccc12)NC(=O)C(CO)NC(=O)CNC(=O)C1CCCN1C(=O)C(Cc1c[nH]c2ccccc12)NC(=O)C(CCC(N)=O)NC(=O)C(Cc1ccccc1)NC(=O)CNC(=O)C(N)Cc1c[nH]cn1)C(C)O)C(C)O)C(=O)NC(CCCCN)C(=O)NCC(=O)NCC(=O)NCC(=O)NCC(=O)NC(CO)C(=O)NC(CCCNC(=N)N)C(=O)NC(CCCNC(=N)N)C(=O)NC(CCCNC(=N)N)C(=O)NC(CCCNC(=N)N)C(=O)NC(CCCNC(=N)N)C(=O)NC(CCCNC(=N)N)C(=O)NC(CCCNC(=N)N)C(=O)NC(CCCNC(=N)N)C(=O)NC(CCCNC(=N)N)C(=O)O (stereo unspecified),-15.1 ± 6.2%
